Only some compounds are listed: those with a hit (about 12% of all), similar ones and a draw of the others.
SARS PLpro yeast – SARS-CoV PLP inhibition in yeast; S. cerevisiae expressing SARS-CoV PLpro, growth rescue; Potency, µM (highest dose often 32.9 µM), inactives show top-dose activity, positive = growth rescue, actives largely listed as activators; 330,000 tested, 0.19% active; AID 485353; calls by dose curve; also: 0% is about no effect; nearly all actives have a fitted effect of over 55% in size
Pf growth 48h – inhibits P. falciparum growth in the first generation, 48 h; Potency, µM (top dose mostly 28.7 µM), inactives show at the highest dose activity change, negative = inhibition, actives largely listed as inhibitors; P. falciparum luciferase growth in erythrocytes, 48 h; 310,000 tested, 5.9% active; also: % is scaled to controls: 0 for no effect and ±100 for the full control effect
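In quantitative HTS format, infected erythrocytes bearing luciferase-reporter parasites were treated for a single generation at 37 C. Luminescence after adding detection reagent served as the growth measure.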
Pf growth 96h – P. falciparum growth inhibition at 96 hour, primary screen for plastid delayed-death inhibitors | P. falciparum luciferase reporter growth, 96 h | Potency, µM (series often up to 28.7 µM), for the others: at the top dose activity change, negative = inhibition, actives largely listed as inhibitors | 320,000 tested, 6.9% active | AID 504834; also: % is scaled to controls: 0 for no effect and ±100 for the full control effect
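96 h incubation, 37 C, 5% CO2, of luciferase-reporter P. falciparum-infected RBCs (2% hematocrit, 0.05% parasitemia final) with test compounds; endpoint luminescence.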
Sm TGR block – blocks Schistosoma mansoni thioredoxin glutathione reductase; Q962Y6; purified TGR, DTNB reduction, TNB absorbance 405 nm; Potency, µM (series often up to 114 µM), without a hit: at the top dose activity change, negative = inhibition, usual class: inhibitors; 360,000 tested, 3% active; also: % is scaled to controls: 0 for no effect and ±100 for the full control effect; nearly all actives have a fitted effect of over 60% in size
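Kinetic colorimetric format: TGR-catalysed, NADPH-driven DTNB reduction monitored via TNB absorbance. Enzyme dispensed at 20 nM; compound exposure 15 min at room temperature before reaction start.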
Starred values were filed as active, the others as inactive; u = inconclusive; x = no result given; [ ] = another dose, or the depositor's remark. Unless noted, calls follow the shape of the dose curve; as a rule, active = well fitted curve in the direction sought with a large enough effect; inconclusive = small, poorly fitted or top-dose-only effect, or another doubt; inactive = no such curve, though single readings can be large; an effect the other way counts as inactive or inconclusive. Potency is read from the fitted curve at half-maximal effect.

SMILES	SARS PLpro yeast	Pf growth 48h	Pf growth 96h	Sm TGR block
Cn1c(SCC(=O)c2ccc(O)cc2O)nnc1-c1ccccc1	-1%	4%	-13%	2%
CCCn1c(N/N=C\C=C\c2ccccc2)nc2c1c(=O)[nH]c(=O)n2C	-1%	u	40%	u
Cc1ccc(C=Nc2ccc(N(C)C)cc2)o1	-10%	u	0.93µM*	-36%
CN(CCc1ccccn1)C(=O)CCC1CCCN(C(=O)c2ccsc2)C1 (stereo unspecified)	0%	43%	10µM*	0%
COc1ccc2c(c1OC)C(=O)N1N=C(c3ccc(Cl)cc3)CC21 (stereo unspecified)	-17%	5.9µM*	-16%	-1%
CCn1cc(C(=O)O)c(=O)c2cnc(N3CCN(C(=S)Nc4ccccc4)CC3)nc21	0%	0.12µM*	u	1%
COc1ccc(NC(=O)N(C)C[C@H]2Oc3ccc(NS(=O)(=O)c4cccs4)cc3C(=O)N([C@@H](C)CO)C[C@@H]2C)cc1	2%	x	x	x
Cc1ccc(O)c(CNc2cccc(C)n2)c1	1%	u	27%	2%
O=C(CN1C(=O)C(=O)N(C2CCCC2)C1=O)Nc1ccccc1OC(F)F	-1%	x	x	x
COc1ccc(CN2CCN(c3ccccc3F)CC2)cc1O	10%	x	u	12%
COc1cc(CSc2ncn[nH]2)c(OC)cc1CSc1ncn[nH]1	5%	u	13µM*	-25%
C[C@@H]1CCC(=O)N(CC[C@H](Sc2ccc(Br)cc2)c2ccccc2)CC1	-4%	u	u	-33%
Cc1ccc(CN(C(=O)COc2ccc(Br)cc2)C2CCS(=O)(=O)C2)o1 (stereo unspecified)	1%	-8%	1%	-27%
O=C(Nc1cccnc1)c1ccc(Cl)c(S(=O)(=O)N2CCCCCC2)c1	-13%	10µM*	x	2%
COc1ccc(C(C)(C)NC(=O)C2CCC(=O)N(C3CC3)C2)cc1OC (stereo unspecified)	7%	-7%	-18%	-2%
Nc1cc(=O)nc(SCC(=O)Nc2cccc(Cl)c2)n1CCc1ccccc1	x	x	x	1%
Nc1ncc2c(n1)CC(c1ccco1)CC2=O (stereo unspecified)	8%	5%	11%	50µM*
COc1ccc(OCC(=O)NNc2c3ccccc3nc3ccccc23)cc1	-9%	7.4µM*	2.1µM*	-8%
COCCCNC(=O)CSc1ccsc1[N+](=O)[O-]	-1%	1%	-36%[5.75 µM]	-6%
Cc1nn(C)c(C)c1S(=O)(=O)N1CCC(C(=O)NC2CCCCCC2)CC1	2%	12%	5.2µM*	1%
COCCNC(=O)c1cc(-c2ccccc2)n(CC2CC(c3ccc(OC)cc3)=NO2)n1 (stereo unspecified)	4%	-29%	u	-1%
CCOC(=O)c1cc(C#N)c(SCc2cccc3ccccc23)nc1C	-1%	x	9.3µM*	0%
Cc1ccccc1Nc1nnc(SCC(=O)NCC2CCCO2)s1 (stereo unspecified)	4%	x	x	x
CCCSc1ccc(-c2nn(-c3ccccc3)cc2/C=C(/C#N)C(=O)NCCCOC)cc1	0%	1%	3.7µM*	-6%
CC1CCN(S(=O)(=O)c2ccc(C(=O)Nc3ccccc3-c3nc4ccccc4[nH]3)cc2)CC1	15%	4.1µM*	7.4µM*	-12%
SMILES	SARS PLpro yeast	Pf growth 48h	Pf growth 96h	Sm TGR block
CCC(C)(C)NC(=O)c1ccc2c(c1)N(CC(=O)NC1CCCC1)C(=O)C(C)(C)O2	3%	1%	6.6µM*	12%
C[C@]12C=CC(=O)C=C1CC[C@@H]1C2[C@@H](O)C[C@@]2(C)C1CC[C@]2(O)C(=O)COC(=O)CCC(=O)O (stereo partly specified)	7%	-16%[0.00184 µM]	25%	-5%
CCC1Sc2ccc(S(=O)(=O)CCC(=O)N3CCc4ccccc43)cc2NC1=O (stereo unspecified)	3%	17%	28%	u
CCN(CC)CCCN(Cc1cc2cc3c(cc2[nH]c1=O)OCO3)C(=O)Nc1ccccc1OC	-1%	u	10µM*	-3%
O=C(CN(C(=O)c1ccc(Cl)cc1)C1CCCCC1)Nc1ccc(Cl)c([N+](=O)[O-])c1	-2%	u	9.3µM*	0%
CN(C(=O)CSc1nc(-c2ccccc2)cn1N)C(c1ccccc1)c1ccccc1	-12%	12µM*	x	0%
COc1ccccc1CNC(=O)CN1CCN(c2ccc(C(C)=O)cc2)CC1	-3%	-24%	u	5%
CCCN=C1N/C(=C\c2ccco2)C(=O)N1c1ccccc1	-6%	x	-20%	40µM*
O=C1Cc2cc(S(=O)(=O)Nc3ccccc3Cl)cc3c2N1CCC3	1%	u	-8%	6%
CCCOc1ccccc1C1CC(=O)NC(C)=C1C(=O)OCC(C)C (stereo unspecified)	-2%	u	31%	6%
Cc1ncc(CN2CCC(n3nccc3NC(=O)c3ccccc3)CC2)s1	1%	-15%	8%	1%

Bioassay records from PubChem BioAssay.
